Data reported in the supplement of paper PMC11732987, “Enantioselective OTUD7B fragment discovery through chemoproteomics screening and high-throughput optimisation” (Communications Chemistry, 2025).

Key:
Assay in all cases: log2 ratio of Biotin-Ahx-Ub-VS probe labelling (fragment/DMSO); higher = less target engagement (more negative = stronger competition), active = hit call of the paper (q ≤ 0.05, log2 ratio ≤ -1)
Details in all cases: compound concentration: 200 uM; treatment time: 3 h
USP42 = target: T1, USP42 (UniProt Q9H9J4)
T1 sequence (whole entry): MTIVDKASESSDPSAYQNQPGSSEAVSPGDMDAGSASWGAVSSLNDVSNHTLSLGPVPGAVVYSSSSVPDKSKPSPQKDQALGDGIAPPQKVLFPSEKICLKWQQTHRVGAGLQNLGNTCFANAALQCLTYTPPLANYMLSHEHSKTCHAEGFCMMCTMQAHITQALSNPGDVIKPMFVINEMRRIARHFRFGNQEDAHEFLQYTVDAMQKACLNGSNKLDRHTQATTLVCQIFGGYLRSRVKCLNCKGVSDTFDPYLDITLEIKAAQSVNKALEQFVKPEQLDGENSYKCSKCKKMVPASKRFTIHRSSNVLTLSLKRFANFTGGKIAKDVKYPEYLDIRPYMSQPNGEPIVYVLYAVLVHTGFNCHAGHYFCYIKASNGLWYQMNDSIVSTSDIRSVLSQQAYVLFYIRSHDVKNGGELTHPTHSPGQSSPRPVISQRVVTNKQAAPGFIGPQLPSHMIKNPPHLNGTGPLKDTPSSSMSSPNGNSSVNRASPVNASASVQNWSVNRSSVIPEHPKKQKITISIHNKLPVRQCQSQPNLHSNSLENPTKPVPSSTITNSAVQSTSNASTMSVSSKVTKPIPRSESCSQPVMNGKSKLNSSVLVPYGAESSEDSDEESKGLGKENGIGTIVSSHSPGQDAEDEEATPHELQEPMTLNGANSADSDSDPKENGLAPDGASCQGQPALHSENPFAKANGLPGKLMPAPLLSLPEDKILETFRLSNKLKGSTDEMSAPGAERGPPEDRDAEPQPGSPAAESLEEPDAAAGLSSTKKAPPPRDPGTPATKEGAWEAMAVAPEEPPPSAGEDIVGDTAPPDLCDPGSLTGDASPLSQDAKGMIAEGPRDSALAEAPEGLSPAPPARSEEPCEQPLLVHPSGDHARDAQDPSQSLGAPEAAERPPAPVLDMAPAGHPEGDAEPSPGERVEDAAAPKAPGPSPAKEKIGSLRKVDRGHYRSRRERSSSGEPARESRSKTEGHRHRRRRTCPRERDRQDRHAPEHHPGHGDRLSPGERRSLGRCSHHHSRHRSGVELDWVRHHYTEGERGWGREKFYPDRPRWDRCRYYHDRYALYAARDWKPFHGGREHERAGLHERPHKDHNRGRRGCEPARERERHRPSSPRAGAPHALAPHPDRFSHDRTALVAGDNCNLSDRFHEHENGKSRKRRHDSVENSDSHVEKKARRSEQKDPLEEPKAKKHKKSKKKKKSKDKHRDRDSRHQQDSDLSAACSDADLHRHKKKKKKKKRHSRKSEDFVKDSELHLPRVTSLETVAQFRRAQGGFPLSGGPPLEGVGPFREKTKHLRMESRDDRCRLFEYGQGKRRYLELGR
Method in brief: (§1)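 In triplicate, 495 µg of HEK293T lysate per sample was incubated with fragment at 200 µM or vehicle for 3 h. Biotin-Ahx-Ub-VS was then added to 0.5 µM final for 1 h, and labelled DUBs were captured with NeutrAvidin, digested with LysC and trypsin, and measured by diaPASEF LC-MS/MS. Data are average log2 fragment/vehicle ratios by unpaired t-test from global-median-normalised Spectronaut label-free quantities, restricted to proteins with ≥2 unique peptides.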

USP46 = USP46 (UniProt P62068)
Method in brief: as §1

USP47 = target: T2, USP47 (UniProt Q96K76)
T2 sequence (whole entry): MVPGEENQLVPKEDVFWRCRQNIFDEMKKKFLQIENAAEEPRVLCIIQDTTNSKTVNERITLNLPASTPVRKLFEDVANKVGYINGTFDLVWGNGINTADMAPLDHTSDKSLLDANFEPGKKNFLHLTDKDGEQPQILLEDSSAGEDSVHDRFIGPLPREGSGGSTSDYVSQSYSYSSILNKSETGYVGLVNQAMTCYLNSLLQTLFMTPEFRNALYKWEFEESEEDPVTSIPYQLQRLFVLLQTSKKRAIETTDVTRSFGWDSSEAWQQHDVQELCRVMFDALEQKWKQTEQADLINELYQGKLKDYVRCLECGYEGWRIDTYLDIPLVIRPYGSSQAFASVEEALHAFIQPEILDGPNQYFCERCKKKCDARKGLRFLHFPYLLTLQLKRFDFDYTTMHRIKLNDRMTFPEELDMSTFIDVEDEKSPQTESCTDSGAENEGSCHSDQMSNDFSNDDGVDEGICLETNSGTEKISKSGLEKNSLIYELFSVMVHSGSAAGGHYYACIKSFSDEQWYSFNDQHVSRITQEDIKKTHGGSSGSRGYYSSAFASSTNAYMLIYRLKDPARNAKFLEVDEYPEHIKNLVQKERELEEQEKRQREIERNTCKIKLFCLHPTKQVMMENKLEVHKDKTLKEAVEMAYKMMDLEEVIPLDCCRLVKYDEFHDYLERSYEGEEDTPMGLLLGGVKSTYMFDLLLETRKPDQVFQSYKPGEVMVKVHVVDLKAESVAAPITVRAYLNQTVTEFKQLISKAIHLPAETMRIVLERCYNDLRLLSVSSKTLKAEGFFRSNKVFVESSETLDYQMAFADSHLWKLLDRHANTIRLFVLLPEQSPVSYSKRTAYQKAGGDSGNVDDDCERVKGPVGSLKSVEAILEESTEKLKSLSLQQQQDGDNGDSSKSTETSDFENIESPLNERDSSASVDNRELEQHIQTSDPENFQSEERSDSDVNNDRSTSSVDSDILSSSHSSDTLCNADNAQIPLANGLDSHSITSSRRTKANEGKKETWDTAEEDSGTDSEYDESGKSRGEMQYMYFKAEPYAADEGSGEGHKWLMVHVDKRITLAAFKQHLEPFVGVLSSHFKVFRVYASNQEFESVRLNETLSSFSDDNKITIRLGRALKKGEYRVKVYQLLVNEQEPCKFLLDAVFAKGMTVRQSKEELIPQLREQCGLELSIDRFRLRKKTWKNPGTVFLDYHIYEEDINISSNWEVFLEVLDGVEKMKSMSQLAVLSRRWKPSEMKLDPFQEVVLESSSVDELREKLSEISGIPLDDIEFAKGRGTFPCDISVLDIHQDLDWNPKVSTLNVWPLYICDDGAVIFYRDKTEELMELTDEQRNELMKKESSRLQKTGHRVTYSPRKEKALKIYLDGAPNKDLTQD
Method in brief: as §1

USP48 = target: T3, USP48 (UniProt Q86UV5)
T3 sequence (whole entry): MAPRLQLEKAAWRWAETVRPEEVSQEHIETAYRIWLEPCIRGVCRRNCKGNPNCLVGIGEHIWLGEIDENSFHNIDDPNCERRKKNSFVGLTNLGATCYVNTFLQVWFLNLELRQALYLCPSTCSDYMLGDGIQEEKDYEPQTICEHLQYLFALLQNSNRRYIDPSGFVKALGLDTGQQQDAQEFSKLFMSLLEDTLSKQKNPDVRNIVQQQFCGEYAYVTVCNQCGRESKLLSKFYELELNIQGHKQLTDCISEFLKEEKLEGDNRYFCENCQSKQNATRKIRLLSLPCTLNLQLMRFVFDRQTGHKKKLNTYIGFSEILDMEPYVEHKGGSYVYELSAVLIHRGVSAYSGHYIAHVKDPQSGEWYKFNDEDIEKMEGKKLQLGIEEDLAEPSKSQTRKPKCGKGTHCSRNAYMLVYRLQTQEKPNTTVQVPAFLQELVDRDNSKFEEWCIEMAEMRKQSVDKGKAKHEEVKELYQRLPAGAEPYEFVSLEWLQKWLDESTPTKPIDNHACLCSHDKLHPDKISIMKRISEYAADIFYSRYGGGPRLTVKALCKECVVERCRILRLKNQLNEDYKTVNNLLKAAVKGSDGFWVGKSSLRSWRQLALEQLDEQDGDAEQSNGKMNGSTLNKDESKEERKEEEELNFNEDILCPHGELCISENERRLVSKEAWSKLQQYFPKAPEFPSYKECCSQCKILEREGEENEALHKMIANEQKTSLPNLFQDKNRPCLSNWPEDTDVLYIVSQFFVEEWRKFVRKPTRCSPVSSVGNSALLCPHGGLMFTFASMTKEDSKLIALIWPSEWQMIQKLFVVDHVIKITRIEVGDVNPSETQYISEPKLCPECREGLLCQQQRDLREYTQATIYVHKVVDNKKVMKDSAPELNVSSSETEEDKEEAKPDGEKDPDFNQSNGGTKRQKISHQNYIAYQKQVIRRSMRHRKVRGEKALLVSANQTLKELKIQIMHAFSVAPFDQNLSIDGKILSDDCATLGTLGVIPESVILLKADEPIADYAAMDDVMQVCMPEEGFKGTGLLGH
Method in brief: as §1

USP5 = target: T4, USP5 (UniProt P45974)
T4 sequence (whole entry): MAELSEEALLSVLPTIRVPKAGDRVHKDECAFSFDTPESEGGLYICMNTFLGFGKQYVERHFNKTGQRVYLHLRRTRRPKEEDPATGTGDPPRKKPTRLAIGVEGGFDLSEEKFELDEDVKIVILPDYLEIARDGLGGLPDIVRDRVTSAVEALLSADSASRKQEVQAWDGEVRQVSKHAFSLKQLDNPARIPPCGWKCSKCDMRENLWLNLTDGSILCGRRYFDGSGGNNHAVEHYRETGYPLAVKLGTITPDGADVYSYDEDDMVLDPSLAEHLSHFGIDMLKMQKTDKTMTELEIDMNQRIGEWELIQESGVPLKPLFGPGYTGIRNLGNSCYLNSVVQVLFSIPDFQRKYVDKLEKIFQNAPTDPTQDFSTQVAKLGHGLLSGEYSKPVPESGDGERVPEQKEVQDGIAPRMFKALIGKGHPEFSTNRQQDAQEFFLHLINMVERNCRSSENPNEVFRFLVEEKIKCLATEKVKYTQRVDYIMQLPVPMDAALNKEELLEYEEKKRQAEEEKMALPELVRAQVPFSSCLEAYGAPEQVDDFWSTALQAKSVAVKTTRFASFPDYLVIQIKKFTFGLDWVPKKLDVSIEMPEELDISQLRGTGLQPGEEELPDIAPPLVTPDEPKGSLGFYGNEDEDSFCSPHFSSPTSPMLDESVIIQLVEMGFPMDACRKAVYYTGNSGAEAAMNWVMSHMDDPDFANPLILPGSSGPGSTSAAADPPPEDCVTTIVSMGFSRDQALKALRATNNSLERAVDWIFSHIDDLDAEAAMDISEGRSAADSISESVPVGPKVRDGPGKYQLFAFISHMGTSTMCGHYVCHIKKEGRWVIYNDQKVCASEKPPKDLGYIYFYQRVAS
Method in brief: as §1

USP54 = USP54 (UniProt Q70EL1)
Method in brief: as §1

USP7 = USP7 (UniProt Q93009)
Method in brief: as §1

USP8 = target: T5, USP8 (UniProt P40818)
T5 sequence (whole entry): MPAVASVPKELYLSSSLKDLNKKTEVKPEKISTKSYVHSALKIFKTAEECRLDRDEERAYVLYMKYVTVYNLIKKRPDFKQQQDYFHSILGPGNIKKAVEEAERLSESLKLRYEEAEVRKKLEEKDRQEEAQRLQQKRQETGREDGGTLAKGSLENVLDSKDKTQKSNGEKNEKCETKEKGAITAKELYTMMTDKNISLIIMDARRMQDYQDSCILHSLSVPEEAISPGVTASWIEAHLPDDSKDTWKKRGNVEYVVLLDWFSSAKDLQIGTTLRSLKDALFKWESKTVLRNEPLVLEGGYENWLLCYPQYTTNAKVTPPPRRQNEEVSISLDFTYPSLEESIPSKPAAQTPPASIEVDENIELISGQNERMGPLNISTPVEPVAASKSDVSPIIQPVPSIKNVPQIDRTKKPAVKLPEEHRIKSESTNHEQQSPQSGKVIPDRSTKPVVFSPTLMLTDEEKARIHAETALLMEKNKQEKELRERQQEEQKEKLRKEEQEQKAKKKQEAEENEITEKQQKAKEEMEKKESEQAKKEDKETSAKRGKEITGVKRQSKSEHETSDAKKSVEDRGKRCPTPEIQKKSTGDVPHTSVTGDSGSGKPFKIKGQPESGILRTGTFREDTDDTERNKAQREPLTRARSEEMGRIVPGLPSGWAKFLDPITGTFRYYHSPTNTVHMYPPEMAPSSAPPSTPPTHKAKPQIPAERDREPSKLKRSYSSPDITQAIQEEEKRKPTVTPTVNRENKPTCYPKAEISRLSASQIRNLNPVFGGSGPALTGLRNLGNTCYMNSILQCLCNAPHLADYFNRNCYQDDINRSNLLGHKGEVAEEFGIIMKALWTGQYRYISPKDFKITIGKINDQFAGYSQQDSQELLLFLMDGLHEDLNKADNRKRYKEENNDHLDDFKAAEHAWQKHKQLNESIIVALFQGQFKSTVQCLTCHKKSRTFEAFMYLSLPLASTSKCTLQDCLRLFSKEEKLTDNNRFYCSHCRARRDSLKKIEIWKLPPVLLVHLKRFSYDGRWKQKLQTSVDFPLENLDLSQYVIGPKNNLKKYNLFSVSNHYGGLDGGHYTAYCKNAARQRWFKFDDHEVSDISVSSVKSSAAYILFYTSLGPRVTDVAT
Method in brief: as §1

USP9X = USP9X (UniProt Q93008)
Method in brief: as §1

UniProt O00487 = target: UniProt O00487
Method in brief: as §1

Measured: log2 ratio of Biotin-Ahx-Ub-VS probe labelling

Chain of USP54 (Q70EL1 whole entry): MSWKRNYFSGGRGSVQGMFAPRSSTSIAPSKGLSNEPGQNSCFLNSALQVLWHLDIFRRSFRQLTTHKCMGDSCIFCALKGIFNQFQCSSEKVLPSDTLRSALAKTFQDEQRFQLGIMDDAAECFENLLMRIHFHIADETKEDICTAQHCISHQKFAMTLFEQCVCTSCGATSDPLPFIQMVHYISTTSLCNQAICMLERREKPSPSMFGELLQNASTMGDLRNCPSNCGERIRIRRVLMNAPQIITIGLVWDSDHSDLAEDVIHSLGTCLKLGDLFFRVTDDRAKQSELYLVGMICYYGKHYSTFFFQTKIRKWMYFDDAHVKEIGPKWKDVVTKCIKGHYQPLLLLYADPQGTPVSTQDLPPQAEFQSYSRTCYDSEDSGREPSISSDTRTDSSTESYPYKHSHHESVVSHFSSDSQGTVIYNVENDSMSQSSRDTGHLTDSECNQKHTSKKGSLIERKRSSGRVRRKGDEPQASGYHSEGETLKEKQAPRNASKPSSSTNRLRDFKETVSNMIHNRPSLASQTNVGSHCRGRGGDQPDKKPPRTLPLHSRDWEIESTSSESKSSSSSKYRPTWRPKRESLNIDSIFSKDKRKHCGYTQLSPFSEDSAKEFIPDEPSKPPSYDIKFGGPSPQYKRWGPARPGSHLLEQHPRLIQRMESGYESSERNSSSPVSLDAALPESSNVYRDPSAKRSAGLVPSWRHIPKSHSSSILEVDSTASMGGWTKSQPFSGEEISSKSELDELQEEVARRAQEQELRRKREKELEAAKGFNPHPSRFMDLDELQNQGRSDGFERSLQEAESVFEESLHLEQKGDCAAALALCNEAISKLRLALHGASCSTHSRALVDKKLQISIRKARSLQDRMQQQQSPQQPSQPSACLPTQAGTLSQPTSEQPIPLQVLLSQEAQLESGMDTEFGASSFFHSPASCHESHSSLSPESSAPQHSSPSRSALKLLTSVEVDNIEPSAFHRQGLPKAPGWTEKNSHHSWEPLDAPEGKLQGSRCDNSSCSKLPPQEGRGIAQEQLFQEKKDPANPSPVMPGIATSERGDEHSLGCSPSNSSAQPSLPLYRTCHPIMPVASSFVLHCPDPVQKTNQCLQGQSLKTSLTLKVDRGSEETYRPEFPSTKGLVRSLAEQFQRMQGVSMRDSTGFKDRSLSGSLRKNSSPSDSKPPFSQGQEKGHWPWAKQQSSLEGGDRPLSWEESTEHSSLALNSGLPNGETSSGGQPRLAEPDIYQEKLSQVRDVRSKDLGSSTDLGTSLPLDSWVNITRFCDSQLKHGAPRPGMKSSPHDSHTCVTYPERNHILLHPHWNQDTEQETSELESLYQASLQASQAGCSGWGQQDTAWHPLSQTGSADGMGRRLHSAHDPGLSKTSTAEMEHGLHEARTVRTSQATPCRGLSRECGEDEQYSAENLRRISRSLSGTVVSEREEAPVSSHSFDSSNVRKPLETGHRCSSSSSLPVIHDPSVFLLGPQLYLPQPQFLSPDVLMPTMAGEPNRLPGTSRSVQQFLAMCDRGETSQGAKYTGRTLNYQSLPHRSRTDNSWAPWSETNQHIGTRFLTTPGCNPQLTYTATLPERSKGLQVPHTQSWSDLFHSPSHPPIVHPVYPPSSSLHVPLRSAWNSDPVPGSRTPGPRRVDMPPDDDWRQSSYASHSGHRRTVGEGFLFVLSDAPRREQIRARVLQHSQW
Chain of USP7 (Q93009 whole entry, looked up): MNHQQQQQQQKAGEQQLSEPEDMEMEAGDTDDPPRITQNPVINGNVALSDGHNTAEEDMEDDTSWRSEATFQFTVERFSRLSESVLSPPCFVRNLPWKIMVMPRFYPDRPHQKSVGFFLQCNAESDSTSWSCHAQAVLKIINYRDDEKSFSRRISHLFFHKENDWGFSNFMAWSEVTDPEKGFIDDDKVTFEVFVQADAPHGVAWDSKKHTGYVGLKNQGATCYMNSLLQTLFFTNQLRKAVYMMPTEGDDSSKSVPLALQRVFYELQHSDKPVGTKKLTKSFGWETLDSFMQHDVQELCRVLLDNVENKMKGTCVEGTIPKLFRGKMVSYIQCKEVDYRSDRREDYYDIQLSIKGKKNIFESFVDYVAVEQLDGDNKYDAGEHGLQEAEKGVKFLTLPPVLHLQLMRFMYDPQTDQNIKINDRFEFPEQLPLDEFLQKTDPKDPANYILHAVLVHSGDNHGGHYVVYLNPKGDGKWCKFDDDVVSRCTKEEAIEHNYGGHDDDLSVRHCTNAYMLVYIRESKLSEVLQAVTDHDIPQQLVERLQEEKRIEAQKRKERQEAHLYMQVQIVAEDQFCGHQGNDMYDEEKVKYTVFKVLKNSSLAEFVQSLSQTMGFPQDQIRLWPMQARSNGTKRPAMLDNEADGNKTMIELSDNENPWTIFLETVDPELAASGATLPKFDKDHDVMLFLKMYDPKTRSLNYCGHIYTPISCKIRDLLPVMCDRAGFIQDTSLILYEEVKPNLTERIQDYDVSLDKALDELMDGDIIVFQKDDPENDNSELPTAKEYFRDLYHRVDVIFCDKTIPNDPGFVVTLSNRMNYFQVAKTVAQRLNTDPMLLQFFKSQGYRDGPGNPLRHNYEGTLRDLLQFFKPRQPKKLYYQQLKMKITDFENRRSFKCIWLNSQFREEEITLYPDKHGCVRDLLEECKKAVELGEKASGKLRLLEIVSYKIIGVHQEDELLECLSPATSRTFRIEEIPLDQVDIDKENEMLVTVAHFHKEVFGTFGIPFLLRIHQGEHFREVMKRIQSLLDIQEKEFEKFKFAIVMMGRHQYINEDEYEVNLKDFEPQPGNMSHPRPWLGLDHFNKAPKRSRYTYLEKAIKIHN
Chain of UniProt O00487 (O00487 whole entry): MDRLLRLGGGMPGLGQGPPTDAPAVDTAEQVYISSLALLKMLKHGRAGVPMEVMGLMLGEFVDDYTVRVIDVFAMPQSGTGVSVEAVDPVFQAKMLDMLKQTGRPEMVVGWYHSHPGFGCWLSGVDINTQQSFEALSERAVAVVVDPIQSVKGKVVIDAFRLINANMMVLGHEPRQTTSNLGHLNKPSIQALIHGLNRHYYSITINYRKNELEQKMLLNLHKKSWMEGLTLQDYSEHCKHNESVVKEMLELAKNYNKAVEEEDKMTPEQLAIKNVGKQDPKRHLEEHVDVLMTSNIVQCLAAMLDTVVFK
Chain of USP46 (P62068 whole entry): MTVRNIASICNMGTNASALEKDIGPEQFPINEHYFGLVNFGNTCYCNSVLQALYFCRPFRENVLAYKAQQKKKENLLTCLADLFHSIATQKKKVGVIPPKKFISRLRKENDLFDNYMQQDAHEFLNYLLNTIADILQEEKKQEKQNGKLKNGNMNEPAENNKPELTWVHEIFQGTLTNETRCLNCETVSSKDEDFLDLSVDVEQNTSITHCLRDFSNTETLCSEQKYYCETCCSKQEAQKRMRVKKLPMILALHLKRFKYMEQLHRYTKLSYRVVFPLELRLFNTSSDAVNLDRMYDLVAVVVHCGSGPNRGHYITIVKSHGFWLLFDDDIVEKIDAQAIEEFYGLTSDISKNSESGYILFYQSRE

O=C(CCl)N1CCN(c2nc3ccccc3o2)CC1
inactive: USP42 0.952 | USP46 -0.372 | USP47 -0.362 | USP48 -0.829 | USP5 -0.993 | USP54 -0.173 | USP8 -0.223 | USP9X -0.248 | UniProt O00487 -0.0834
active: USP7 -1.99
